Compounds without any hit were thinned out: in the full panel of roughly 79,000, 15% have a hit. A number with no mark means an inactive call. Calls of active or inactive are those of the source. Rule as the data show it: active = growth inhibition above about 70%; inactive = the rest.
Key:
[1] = NCI Yeast Anticancer Drug Screen. Data for the rad50 strain (AID 155);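 also: 0% = growth of vehicle-only cultures of the same strain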; conditions: S. cerevisiae rad50 strain growth inhibition; at 50.0 µM; stronger effect = higher value
Procedure, shortened: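 Vehicle-treated cultures provide the reference for the growth inhibition reported for compound-exposed, repair-deficient yeast.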

[2] = NCI Yeast Anticancer Drug Screen. Data for the mec2-1 strain (AID 157); conditions: S. cerevisiae mec2-1 strain, at 50.0 µM, stronger effect = higher value
Procedure, shortened: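 mec2-1 yeast strain, carrying an alteration in DNA damage repair or cell cycle control, was exposed to compounds; growth inhibition was measured relative to vehicle-treated controls.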

[3] = NCI Yeast Anticancer Drug Screen. Data for the sgs1 mgt1 strain (AID 161);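 also: 0% = growth of cultures given vehicle only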; conditions: S. cerevisiae sgs1 mgt1 strain, at 50.0 µM, stronger effect = higher value
Procedure, shortened: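 This yeast growth screen uses a strain with defined DNA-repair lesions; compound-treated growth is compared with vehicle-treated growth.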

[4] = NCI Yeast Anticancer Drug Screen. Data for the cln2 rad14 strain (AID 165);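 also: 0% = growth equal to vehicle treated cultures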; conditions: S. cerevisiae cln2 rad14 strain, at 50.0 µM, stronger effect = higher value
Procedure, shortened: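 Yeast carrying cln2 and rad14 alterations (cell cycle control and DNA damage repair) were exposed to compounds. Growth inhibition was measured against vehicle-treated controls.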

[5] = NCI Yeast Anticancer Drug Screen. Data for the bub3 strain (AID 167); conditions: S. cerevisiae bub3 mutant strain, at 50.0 µM, stronger effect = higher value
Procedure, shortened: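 Mutant yeast screening strain plus compound; vehicle-treated cultures serve as the 0% inhibition reference.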

[6] = NCI Yeast Anticancer Drug Screen. Data for the mlh1 rad18 strain (AID 175); conditions: S. cerevisiae mlh1 rad18 strain growth inhibition; at 50.0 µM; stronger effect = higher value
Procedure, shortened: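 Growth inhibition of the yeast strain was measured after compound exposure and expressed relative to vehicle-treated controls. The strain carries defined defects in DNA damage repair.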

| Structure (SMILES) | growth inhibition [1] | growth inhibition [2] | growth inhibition [3] | growth inhibition [4] | growth inhibition [5] | growth inhibition [6] |
| --- | --- | --- | --- | --- | --- | --- |
| CC(C)C(=O)N(C(C)C)C(C)C | 25.2% | 12.5% | 8.5% | -21.6% | -0.55% | 38% |
| FC(F)(F)C1(C(F)(F)F)C2CCC3(CC(F)(F)C(F)(F)S3)C1C2 (configuration not stated) | -1.05% | -27.9% | -4.25% | 22.9% | 7.65% | 30.6% |
| Cc1c(Cl)ccc2c1NC(=O)C2(O)CC(=O)c1ccccc1 (configuration not stated) | 10.1% | -3.95% | 35.9% | 7.15% | -18.8% | 30.3% |
| CN(C)CCNc1ccc2ncn3c4ccccc4c(=O)c1c23 | 13.4% | -0.35% | -4.95% | 27.1% | -0.1% | 46.5% |
| Cc1cc(Br)ccc1N | -3.15% | 1.95% | -9.5% | -36.5% | 19.1% | 9.25% |
| CN1CCS(=O)(=O)CC1 | 5.4% | -40% | -17.6% | -2.55% | 1.75% | 5.05% |
| O=C(NC1(C(=O)O)CCCC1)C(F)(F)F | -13.8% | 14.7% | -14.2% | -25.3% | 2.45% | -8.25% |
| O=C1C(=O)C(CCc2ccccc2)C(=O)/C1=C\c1ccccc1 (configuration not stated) | 4.4% | 17.6% | 10.6% | -10.4% | -6.55% | 20.2% |
| CCCC(=O)n1[nH]c(=O)n(C(C)(C)C)c1=O | 2.3% | -7.65% | 14.8% | 6.4% | 7.5% | -22.8% |
| O=C(NCCCCCCNC(=O)c1ccccn1)c1ccccn1 | 0.25% | -9.9% | 9.05% | -7.15% | -14.8% | -0.8% |
| CCC(C)C1SCC(=O)N1c1nncs1 (configuration not stated) | 10.6% | 7.45% | 6.55% | -4.6% | 4.9% | 16.4% |
| Cc1cc(Nc2ccc(O)cc2)nc(Nc2ccc(O)cc2)n1 | -8.25% | -18.4% | -35.3% | -34% | 10.9% | -2.3% |
| CCOP(=O)(OCC)/C(C#N)=C/c1ccc2ccccc2c1 | -7.5% | -5.05% | -16.8% | -16.3% | 5% | -13.6% |
| O=C1c2ccccc2-c2nc(/C=C/c3ccccc3)cc3c2c1nc1ccccc13 | 10.2% | 6.2% | 8.6% | 7% | -9.5% | -0.25% |
| C1=COC(C=Nc2ccccc2)CC1 (configuration not stated) | -12.3% | 13.8% | 4.5% | -18.2% | 15.8% | -12.6% |
| CCCC=Nc1ccccc1 | 8.3% | 3.65% | 14.5% | -19.9% | 10.8% | 13.1% |
| CCOC(=O)/C=C/c1ccc(F)cc1 | 27.6% | 2% | 18.1% | 11.2% | 20.8% | 10.9% |
| O=C(Nc1ccccc1[N+](=O)[O-])OCCOc1ccccc1 | 1.65% | 21.2% | 6.8% | -7.2% | 30.8% | -9.85% |
| CC(C)=CCC/C(C)=C/Cn1c(=O)cc[nH]c1=O | 10.7% | -6.9% | -15.8% | -107% | 2.15% | -0.1% |
| N#CCCN(CCC#N)C(Cc1cn(CCC#N)cn1)C(=O)O (configuration not stated) | -8.5% | 6.35% | 4.95% | -13.2% | 5.35% | 10.8% |
| CSc1ccc(/C=C/c2ccnc3ccccc23)cc1 | 11.8% | 14.8% | 20.7% | -12.3% | 4.7% | 7.95% |

| Structure (SMILES) | growth inhibition [1] | growth inhibition [2] | growth inhibition [3] | growth inhibition [4] | growth inhibition [5] | growth inhibition [6] |
| --- | --- | --- | --- | --- | --- | --- |
| COc1ccc(C2OCC3(O)C(c4ccc(OC)c(OC)c4)OCC23)cc1OC (configuration not stated) | -0.85% | -3.15% | -1.35% | 19.4% | -9.8% | 6.85% |
| CC12OC(=O)C(C#N)C1(C)C1C(=O)CCCC12 (configuration not stated) | -2.8% | -7.55% | 7.4% | 1.9% | -0.3% | -8.55% |
| Cc1ccc(S(=O)(=O)c2scc(-c3ccccc3)c2C)cc1 | -47.2% | -57.8% | -31.1% | -8.7% | -17.9% | -13.2% |
| CC(N)(CCBr)C(=O)O (configuration not stated) | 3.85% | 5.2% | -0.05% | -4.75% | -5.95% | -17.4% |
| NC(=O)C1N=NSC1NC(=O)c1ccc([N+](=O)[O-])cc1 (configuration not stated) | 1.8% | -5.6% | -8.9% | 6.65% | -9.15% | 5.45% |
| CC(C)(C)C1=CC(=N/S(=O)(=O)c2ccccc2)/C(N=[N+]=[N-])=C(Cl)C/1=N\S(=O)(=O)c1ccccc1 | 54.8% | 27.4% | 48.2% | 14% | 23.6% | 39% |
| O=[N+]([O-])c1ccc(N/N=C2/C(=C/c3cccc4ccccc34)CCc3ccccc32)c([N+](=O)[O-])c1 | -13.6% | -16.3% | -20.8% | -32.5% | 37.5% | -19.6% |
| NN(CC(=O)O)CC(=O)O | 18.8% | -2.8% | 2% | 4.75% | 29.1% | 20.9% |
| COC(=O)COc1cc2c(cc1C(C)c1ccc(O)cc1)OCO2 (configuration not stated) | 98.8% (active) | 98.5% (active) | 99% (active) | 99.1% (active) | 99.2% (active) | 98.7% (active) |
| Cc1cc(N)c2cc(N)ccc2n1 | 99.6% (active) | 99.5% (active) | 99.4% (active) | 64.7% | 99.2% (active) | 98.2% (active) |
| NC(=O)N/N=C/c1ccc(O)cc1 | 5.15% | -1.15% | 1% | -11.1% | -3.85% | -1.5% |
| COc1ccc(Br)c(CN2CCc3ccccc32)c1OS(=O)(=O)c1ccc(C)cc1 | 13.8% | -0.3% | 18.7% | 4.1% | 5.45% | 12.4% |
| CCOC(=O)C(Cc1ccc(O)cc1)NC(=O)C(CSC(c1ccccc1)(c1ccccc1)c1ccccc1)NC(c1ccccc1)(c1ccccc1)c1ccccc1 (configuration not stated) | 4.85% | 0.8% | -14.8% | -1.65% | -5.05% | 9.55% |
| OC1CCCC2CCCC12 (configuration not stated) | 1% | 1.15% | -8.1% | 15.4% | 16.4% | -5.75% |
| C=CCSS/C=C/CS(=O)CC=C (configuration not stated) | 22.6% | 54% | 75.3% (active) | 32% | 78.3% (active) | -19.3% |
| CC1CCCN(P(c2ccccc2)N2CCCC(C)C2)C1 (configuration not stated) | 25% | 4.6% | 16.4% | 15.4% | 26% | 13% |
| COc1cccc(OC)c1/C=C1\N=C(c2ccccc2)OC1=O | -1.4% | -1.4% | 2.55% | -56.9% | 5.55% | -9.25% |
| COC(=O)[C@]1(C)CCC[C@@]2(C)C1CC[C@@]13C=C(C(C)C)[C@@H](CC1=O)CC23 (some centres not stated) | 10.7% | 4.7% | -1.7% | 32.7% | 26.4% | 19.1% |
| CCCO/N=[N+](\[O-])N(CC)CC | -7.7% | -17.4% | 7.5% | 13.8% | -0.8% | -1.45% |
| Cc1cncc(C)c1 | 17.6% | -22.1% | 5.6% | -6.85% | 7.2% | 8.5% |
| O=C(O)c1ccccc1C(=O)OCC1CCc2ccccc2C1 (configuration not stated) | 5.45% | 26.8% | 28.3% | 33% | 51.4% | 9.2% |

Source: PubChem BioAssay (NCI)
